NPC1 promoter act – NPC1 promoter activation; actives 2.4% (n = 320,000); AID 485313; Potency, µM (top dose mostly 9.22 µM), most hits filed as activators; Huh7 NPC1 promoter luciferase reporter, 24 h; further: nearly all actives have a fitted effect of over 60% in size
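Luminescence read-out of NPC1 promoter-driven luciferase in stably transfected Huh7 cells; compounds delivered in DMSO and left 24 h at 37C, 5% CO2, qHTS titration format.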
FLuc counter – inhibits or activates purified firefly luciferase, miR-21 counter-screen; P08659; purified FLuc, Km substrates, luminescence inhibition; Potency, µM (titrated, usually from 57.5 µM), actives largely listed as inhibitors; actives 6.9% (n = 360,000); further: nearly all actives have a fitted effect of over 55% in size
Target sequence (P08659 whole entry, looked up): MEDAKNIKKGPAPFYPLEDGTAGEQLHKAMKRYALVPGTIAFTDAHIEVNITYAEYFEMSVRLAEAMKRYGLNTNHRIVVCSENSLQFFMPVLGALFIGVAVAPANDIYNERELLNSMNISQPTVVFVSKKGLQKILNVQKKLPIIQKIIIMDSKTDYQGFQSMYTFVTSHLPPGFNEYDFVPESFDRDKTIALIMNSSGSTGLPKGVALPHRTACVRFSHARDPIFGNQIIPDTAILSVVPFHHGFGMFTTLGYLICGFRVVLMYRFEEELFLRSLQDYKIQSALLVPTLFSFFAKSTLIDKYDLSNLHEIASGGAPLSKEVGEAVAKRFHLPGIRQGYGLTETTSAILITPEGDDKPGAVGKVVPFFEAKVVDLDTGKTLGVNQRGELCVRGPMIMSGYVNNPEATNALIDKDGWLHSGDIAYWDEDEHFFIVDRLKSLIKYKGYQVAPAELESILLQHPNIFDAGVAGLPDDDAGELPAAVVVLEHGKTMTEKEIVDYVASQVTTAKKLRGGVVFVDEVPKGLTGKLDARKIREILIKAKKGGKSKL
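Purified P. pyralis luciferase, 10 nM final, with Km-level 10 uM D-luciferin and 10 uM ATP in 50 mM Tris acetate pH 7.5, 10 mM Mg acetate, 0.01% Tween-20, 0.05% BSA; 6-point qHTS titration about 60 µM downward; luminescence read.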
SMN2 splice enh – SMN2 splice variant enhancement; HEK293 SMN2-luciferase splicing reporter, luminescence, 30-36 h; Potency, µM (series often up to 46.1 µM), actives largely listed as activators; actives 2.8% (n = 210,000); further: nearly all actives have a fitted effect of over 55% in size
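HEK293 cells carry an SMN2 […]–luciferase reporter in which exon 7 inclusion puts luciferase in frame. Cells were plated 10-12 h before compound addition, then incubated 30-36 h at 37C. ONE-Glo luminescence was read; sodium butyrate at 4.5 mM final served as control.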
ELG1 DNA repair – ELG1-dependent DNA repair inhibition | actives 2.3% (n = 330,000) | Potency, µM (top dose mostly 46.1 µM), hits mostly inhibitors | HEK293T ELG1-luciferase reporter, luminescence, 16 h; DNA damage induced by 5-fluorouridine | AID 504467; further: nearly all actives have a fitted effect of over 55% in size
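Luminescence from the luciferase reporter, measured 30 min after ONE-Glo reagent at room temperature, was the read-out. Beforehand, 2,000 cells per well were exposed for 16 hr at 37 °C to 5-fluorouridine together with compound or vehicle.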
Rab9 promoter act – activators of Rab9 promoter; Huh7 Rab9 promoter-luciferase reporter, luminescence, 24 h; Potency, µM (top dose mostly 9.22 µM), hits mostly activators; actives 2.8% (n = 320,000); further: nearly all actives have a fitted effect of over 60% in size
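Measured in stably transfected Huh7 cells bearing a Rab9 promoter–luciferase construct: 24 h compound treatment at 37 °C, followed by luminescence detection.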
ELG1 genotox – inducers of genotoxicity in HEK293T ELG1-luciferase cells; HEK293T ELG1-luciferase reporter, luminescence, 16 h; Potency, µM (series often up to 46 µM), actives largely listed as activators; actives 1.3% (n = 330,000); AID 504466; further: nearly all actives have a fitted effect of over 60% in size
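After overnight (16 hr) compound treatment at 37 °C, ELG1-luciferase HEK293T cells were lysed with ONE-Glo; luminescence quantified 30 min later at room temperature.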
Numbers stand for hits; 0 = inactive; ? = inconclusive; - = no result shown; [ ] = dose if it differs, or a comment. This is a sample that favours compounds with a hit; in the whole collection about 9.4% have one here. The call rests on the fitted dose curve; in most records, active means well fitted curve in the direction sought with a large enough effect; inconclusive means small, poorly fitted or top-dose-only effect, or another doubt; inactive means no such curve, though single readings can be large; an effect the other way counts as inactive or inconclusive.

SMILES | NPC1 promoter act | FLuc counter | SMN2 splice enh | ELG1 DNA repair | Rab9 promoter act | ELG1 genotox
CCCn1c(COc2ccccc2OC)nc2ccccc21 | 0 | ? | - | 0 | 0 | 0
O=C(Nc1ccc2c(c1)OCO2)NC1CCN(Cc2ccccc2)CC1 | 0 | 16.9µM | ? | ? | 0 | ?
CCc1c(C)sc(NC(=O)c2cc(C)no2)c1C#N | 0 | 13.5µM | 0 | ? | 0 | 0
O=C(O)CC(C(=O)O)N1C(=O)/C(=C/C=C/c2ccco2)SC1=S (stereo unspecified) | 0 | 12µM | - | 0 | 0 | 0
Cc1cc2nc(C3CCCN(C(=S)Nc4ccccc4C)C3)[nH]c2cc1C (stereo unspecified) | 0 | 3.4µM | 0 | ? | 0 | 0
Nc1cc(S(N)(=O)=O)ccc1SSc1ccc(S(N)(=O)=O)cc1N | - | - | 0[9.22 µM] | - | - | -
COc1ccc(CCN(C)CCCN2CCc3cc(OC)c(OC)cc3CC2=O)cc1OC | - | - | 0 | - | - | -
NC(=O)c1ccsc1NC(=O)COC(=O)c1ccc(Cl)cc1 | 0 | - | - | 0 | 0 | 0
O=C1NC(=Nc2ccccc2)S/C1=C/c1cccnc1 | 0 | ? | 0 | 0 | 0 | 0
CCOc1ccc(NC(=O)CCC(=O)NNC(=O)c2ccco2)cc1 | 0 | 0 | 0 | 0 | 0 | 0
O=C(NCCc1ccccc1Cl)c1cc2ccccn2n1 | - | 12µM | - | - | - | -
Cc1ccc(NC2CCCN(C(=O)c3cccs3)C2)cc1C (stereo unspecified) | 0 | ? | - | 0 | 0 | 0
CCOC(=O)Cc1csc(NC(=O)c2csc(C)c2)n1 | 0 | ? | 0 | 0 | 0 | ?
COc1ccc(S(=O)(=O)c2cn(C)c3ccc(C)cc3c2=O)cc1 | - | 0 | 0 | - | - | -
COC(=O)c1cn(CC(=O)N2CCCCCC2)c2ccccc12 | 0 | 0 | 0 | 0 | 0 | 0
Cc1cccc(N2CCN(C(=O)c3cc4c(=O)n(C)c5ccccc5c4n3C)CC2C)c1 (stereo unspecified) | 0 | 0 | 0 | 14.6µM | 0 | 0
COc1ccc2oc(=O)c(-c3nc(-c4cc(OC)c(OC)c(OC)c4)no3)cc2c1 | - | 0 | - | - | - | -
Cc1ccc(Nc2nc(N)c([N+](=O)[O-])c(NCc3ccco3)n2)cc1C | ? | 24µM | ? | ? | 0 | 0
Cc1cc(NS(=O)(=O)c2ccc(NC(=O)COc3c(C)cc(Br)cc3C)cc2)no1 | 0 | 0 | 0 | 0 | 0 | 0
COc1ccc(N2CC(C(=O)Nc3ccccc3C(=O)NCc3ccco3)CC2=O)cc1 (stereo unspecified) | 0 | 0 | 0 | ? | 0 | 0
Nc1nc(SCc2ccc(F)cc2)ns1 | 0 | ? | 0 | ? | 0 | 0
Cc1ccc(-c2nc(-c3ccncc3)no2)c(Cl)c1 | 0.63µM | 0.48µM | - | ? | ? | 0.46µM
O=C(C[C@@H](C(=O)O)N1CCOCC1)c1ccccc1 | - | - | 0[9.22 µM] | - | - | -
COc1cccc(/C=C2/C(=O)NN(c3ccccc3)C2=O)c1 | 0 | 24µM | - | 0 | 0 | 0
CCN(CC)c1ccc(/C=C(/C#N)c2nc3ccccc3[nH]2)c(OC(C)C)c1 | 0 | 2.7µM | 0 | ? | ? | 0
SMILES | NPC1 promoter act | FLuc counter | SMN2 splice enh | ELG1 DNA repair | Rab9 promoter act | ELG1 genotox
Cc1ccccc1-c1nc(CN2CCC(C(=O)NCc3ccccc3Cl)CC2)c(C)o1 | - | ? | 0 | - | - | -
CC1CCN(C(=O)c2cc3ccccc3c(=O)o2)CC1 | 0 | ? | 0 | ? | 0 | 0
CNC(=S)SCCOc1ccc(C)cc1 | 0 | 15µM | 0 | 0 | 0 | 0
O=C(/C=C/N1CCOCC1)c1ccc(-c2ccccc2)cc1 | 1.8µM | 11µM | ? | ? | 3.2µM | 0
Cc1ccc(Cl)cc1N1CCN(C(=O)CCCn2c(=O)c3cccn3c3cccnc32)CC1 | 0 | 0 | - | ? | 0 | 0[9.26 µM]
Cc1noc(C)c1C(=O)Nc1nc(-c2cccs2)cs1 | ? | ? | - | ? | ? | 0
Clc1ccccc1Nc1nc(-c2cccnc2)cs1 | 3.16µM | 1.69µM | 2.82µM | ? | 0.708µM | ?
CCOc1c(/C=C(\C#N)C(N)=O)c2ccccc2n1CC | 0 | 0 | 0 | 13µM | 0 | 0
COc1ccc(-c2cnc(N)nc2-c2ccc(OC)cc2O)cc1 | 0 | 0 | 0 | 23µM | 0 | 0
C/C(=N/OCC(=O)Nc1ccc(C)cc1C)c1cccs1 | 0 | 0 | ? | 0 | 0 | 0
Cc1ccc(/C=C/c2onc(C)c2S(=O)(=O)N2CCC(C(=O)NCC(C)c3ccccc3)CC2)cc1 (stereo unspecified) | - | 0 | - | - | - | -
O=C(NCc1ccc2c(c1)OCO2)c1ccc2c(c1)N(Cc1cccc(Cl)c1)C(=O)c1ccccc1S2=O (stereo unspecified) | - | 0 | - | - | - | -
Cc1cc(/C=C2\SC(=S)N(C)C2=O)c(C)n1-c1ccc(O)cc1 | 0 | 0.54µM | - | ? | 0 | ?
CN(C)CCn1c2c(c(SCC(=O)Nc3ccc(F)cc3F)nc1=O)CCC2 | - | 0 | - | - | - | -
CCN(CC)C(=O)CSc1nc(-c2ccccc2)cc(-c2ccc(OC)cc2)c1C#N | - | 17µM | 0 | - | - | -
CCN(CC)C(=O)c1sc2c(c1C)c(=O)n(CCc1ccccc1)c(=O)n2Cc1ccc(F)cc1Cl | - | 0 | - | - | - | -
CC1(C)CC(NC(=S)Nc2ccc(S(N)(=O)=O)cc2)CC(C)(C)N1 | 0 | 0 | 0 | 0 | 0 | 0
Cc1ccc2nc(-c3ccc(Cl)c(NC(=O)COc4ccc(C(C)C)cc4)c3)oc2c1 | - | 11µM | 0 | - | - | -
CC(=O)Nc1cccc(-c2cc(C)c3cc4c(cc3n2)OCO4)c1 | ? | 8.49µM | - | ? | 0 | ?
CN(C)c1ccc(CNC(=O)c2ccc(Cn3c(=O)c4cccn4c4cccnc43)cc2)cc1 | - | 0 | - | - | - | -
CCOc1ccc(OCC)c(NC(=O)c2cc3ccccn3n2)c1 | - | 0 | - | - | - | -
O=C(Nc1ccc(N2CCCC2)c(Cl)c1)c1cccc(-c2cc3ccccc3oc2=O)c1 | 0 | ? | 0 | 0 | 0 | 0
CC(Cn1nnc2ccccc21)C(=O)O (stereo unspecified) | 0 | 0 | - | 0 | 0 | 0
Cc1c(C(=O)N2c3ccccc3CC2C)oc2ccccc12 (stereo unspecified) | 0 | 4.78µM | - | ? | 2.82µM | ?
COc1cc(C(=O)NCCc2sc(-c3cccc(F)c3)nc2C)cc(OC)c1OC | - | 0 | - | - | - | -
SMILES | NPC1 promoter act | FLuc counter | SMN2 splice enh | ELG1 DNA repair | Rab9 promoter act | ELG1 genotox
COc1ccc(CNC(=O)c2ccc3c(c2)nc2n3CCC(C)C2)c(OC)c1 (stereo unspecified) | - | 0 | - | - | - | -
Cc1cccc(NC(=O)Nc2cccc(C#N)c2)n1 | ? | ? | 15.8µM | ? | ? | 0
O=Nc1c(-c2c(O)[nH]c3ccccc23)[nH]c2ccccc12 | 4.6µM | - | 13µM | - | ? | -
O=C(Nc1ccc2nc3n(c(=O)c2c1)CCCCC3)c1ccccn1 | 1.6µM | 7.6µM | 3.2µM | ? | 1.1µM | ?
COc1cccc2c1Oc1ncccc1N(C(=O)CCC(=O)NCCC(C)C)C2 | - | 0 | - | - | - | -
CCC(=O)Nc1ncnc2ncn(C(=O)CC)c12 | - | - | 0[9.22 µM] | - | - | -

From PubChem BioAssay
